# How the values were obtained:
# Experiment in all cases: thermal shift delta Tm vs DMSO control; higher = stronger stabilization (binding)
# Conditions in all cases: 12.5 µM; protein concentration 2 µM
# LOC_OS01G01410-cb001 = system: LOC_OS01G01410-cb001
# Procedure, shortened: (§1)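 Compounds dissolved in DMSO were added to purified rice kinase domain constructs, which had been expressed in E. coli, for differential scanning fluorimetry. Each well held 19.5 μl of 2 μM kinase in 100 mM potassium phosphate pH 7.5, 150 mM NaCl, 10% glycerol and 5 × SYPRO Orange. Fluorescence was followed from 25°C to 95°C at a rate of 0.05°C/s. Shifts in Boltzmann-fitted melting temperature are triplicate means relative to DMSO-only protein.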
# LOC_OS01G10900-cb004 = system: LOC_OS01G10900-cb004
# Procedure, shortened: as §1
# LOC_OS01G13800-cb001 = system: LOC_OS01G13800-cb001
# Procedure, shortened: as §1
# LOC_OS01G14860-cb001 = system: LOC_OS01G14860-cb001
# Procedure, shortened: as §1
# LOC_OS01G21960-cb002 = system: LOC_OS01G21960-cb002
# Procedure, shortened: as §1
# LOC_OS01G39600-cb002 = system: LOC_OS01G39600-cb002
# Procedure, shortened: as §1
# LOC_OS01G48390-cb002 = system: LOC_OS01G48390-cb002
# Procedure, shortened: as §1
# LOC_OS01G51400-cb002 = system: LOC_OS01G51400-cb002
# Procedure, shortened: as §1
# LOC_OS01G52050-cb004 = system: T1, LOC_OS01G52050-cb004
# T1 sequence (whole entry): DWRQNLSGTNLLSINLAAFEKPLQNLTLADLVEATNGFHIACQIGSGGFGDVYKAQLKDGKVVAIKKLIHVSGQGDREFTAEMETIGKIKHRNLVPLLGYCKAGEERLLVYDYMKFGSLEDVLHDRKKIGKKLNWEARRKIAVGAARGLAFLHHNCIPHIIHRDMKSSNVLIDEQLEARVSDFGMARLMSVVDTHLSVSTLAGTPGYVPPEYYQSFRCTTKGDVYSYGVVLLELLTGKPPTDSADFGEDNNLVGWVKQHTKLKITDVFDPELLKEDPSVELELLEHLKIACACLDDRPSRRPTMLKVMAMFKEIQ
# Procedure, shortened: as §1
# LOC_OS01G02750-cb003 = system: LOC_OS01G02750-cb003
# Procedure, shortened: as §1
Structure (SMILES),thermal shift delta Tm (LOC_OS01G01410-cb001) [°C],thermal shift delta Tm (LOC_OS01G10900-cb004) [°C],thermal shift delta Tm (LOC_OS01G13800-cb001) [°C],thermal shift delta Tm (LOC_OS01G14860-cb001) [°C],thermal shift delta Tm (LOC_OS01G21960-cb002) [°C],thermal shift delta Tm (LOC_OS01G39600-cb002) [°C],thermal shift delta Tm (LOC_OS01G48390-cb002) [°C],thermal shift delta Tm (LOC_OS01G51400-cb002) [°C],thermal shift delta Tm (LOC_OS01G52050-cb004) [°C],thermal shift delta Tm (LOC_OS01G02750-cb003) [°C]
O=C(O[C@@H]1Cc2c(O)cc(O)cc2O[C@@H]1c1cc(O)c(O)c(O)c1)c1cc(O)c(O)c(O)c1 [(-)-Epigallocatechin Gallate],0.41,-1.77,3.77,3.47,4.17,1.4,1.57,0.81,2.23,–
CN1CCCN(C(=O)c2cccc(-c3ccc(/C=C4/C(=O)Nc5ccc(Cl)cc54)o3)c2)CC1,2.05,2.9,0.13,4.25,1.58,–,1.96,0.12,0.58,1.47
Cc1ccc(C(=O)Nc2cccc(C(F)(F)F)c2)cc1Nc1nc(-c2cccnc2)nc2c1cnn2C,1.82,1.25,1.68,1.28,2.07,–,2.62,1.11,2.93,7.19
CCc1nc(-c2cccc(C)c2)c(-c2ccnc(NC(=O)c3ccccc3)c2)s1,0.24,0.38,-0.71,0.27,-0.03,0.93,0.28,0.2,0.24,0.26
"Cc1cc(C(=O)Nc2nc3cccc(Cl)c3n2[C@@H]2CCCCN(C(=O)/C=C/CN(C)C)C2)ccn1 [Nazartinib (EGF816, NVS-816)]",1.02,1.4,0.82,1.27,1.25,0.83,0.78,0.04,0.96,1.36
O=c1nc(N2CCOCC2)oc2c(-c3cccc4c3sc3ccccc34)cccc12,0.12,3.3,-0.44,0.6,0.45,-0.5,0.27,-0.4,1.17,-0.86
FC(F)(F)c1ccc(Nc2nc3ccc(Oc4ccnc(-c5ncc(C(F)(F)F)[nH]5)c4)cc3[nH]2)cc1 [Raf265 derivative],2.22,2.77,3.55,4.58,3.8,6.13,4.75,–,8.78,8.8
CC(C)(C)c1cc(/C=C(\C#N)C(N)=S)cc(C(C)(C)C)c1O [Tyrphostin AG 879],2.99,4.19,2.01,2.28,1.97,–,1.74,0.42,4.16,5.43
CCn1c(-c2nonc2N)nc2cnc(Oc3cccc(NC(=O)c4ccc(OCCN5CCOCC5)cc4)c3)cc21,0.15,1.47,0.89,6.06,0.9,0.75,1.02,0.31,0.93,1.24
Cn1sc(=O)n(Cc2ccccc2)c1=O,-9.79,–,0.24,-0.11,1.01,0.5,0.64,0.21,-0.28,-0.38
C=CC(=O)Nc1ccc2ncnc(Nc3ccc(OCc4cccc(F)c4)c(Cl)c3)c2c1,4.44,3.29,2.47,2.59,3.8,3.44,3.63,0.29,6.13,7.88
"O=C(c1ccc(F)c(F)c1Nc1ccc(I)cc1F)N1CC(O)([C@@H]2CCCCN2)C1 [Cobimetinib (GDC-0973, RG7420)]",0.62,0.3,0.01,0.39,0.36,-0.03,0.12,0.29,0.44,1.67
Cc1ccc(NC(=O)Nc2cc(C(F)(F)F)ccc2F)cc1Nc1ccc2c(c1)NC(=O)/C2=C\c1ccc[nH]1,0,-0.66,3.11,2.49,4.16,2.94,3.2,–,4.68,4.91
CO[C@H]1C[C@@H]2CC[C@@H](C)[C@@](O)(O2)C(=O)C(=O)N2CCCC[C@H]2C(=O)O[C@H]([C@H](C)C[C@@H]2CC[C@H](n3cnnn3)[C@H](OC)C2)CC(=O)[C@H](C)/C=C(\C)[C@@H](O)[C@@H](OC)C(=O)[C@H](C)C[C@H](C)/C=C/C=C/C=C/1C [Zotarolimus(ABT-578)],0.49,0.11,-0.04,0.22,1.09,–,1.07,0.06,1,0.69
OC1CCC(Oc2cccc3cnc(Nc4ccc5nc[nH]c5c4)nc23)CC1 (centres undefined),5.55,1.42,0.31,7.5,4.16,10.3,5.98,1.07,3.63,6.21
CN1CCN(c2ccc(Nc3cc(-c4cccc(-n5ccc6cc(C7CC7)cc(F)c6c5=O)c4CO)cn(C)c3=O)nc2)CC1,0.08,0.34,-0.27,0.17,0.86,–,0.24,0.38,0.27,-0.04
O=C(Nc1ccc(-c2ccnc(Nc3ccc(N4CCOCC4)cc3)n2)cc1)C1CCCN1 (centres undefined),-0.35,0.59,-0.02,1.14,1.5,–,0.45,0.18,0.51,-0.13
Nc1nccc(Oc2ccc(NC(=O)c3c[nH]cc(-c4ccc(F)cc4)c3=O)cc2F)c1Cl,1.82,3.07,0.39,5.69,1.58,–,2.63,0.87,2.83,5.03
O=c1[nH]nc(Sc2ncc([N+](=O)[O-])s2)n1-c1ccc2c(c1)OCCO2,1.48,8.23,1.65,2.21,1.25,–,2.84,-0.65,-3.66,–
COc1cc2nccc(Oc3ccc(NC(=O)NC4CC4)c(Cl)c3)c2cc1C(N)=O [Lenvatinib (E7080)],1.14,0.52,0.29,0.28,0.62,-0.02,0.47,0.04,0.33,1.17
Cc1cc(O)c2c(c1)C(=O)c1cccc(O)c1C2=O [Chrysophanic Acid],-0.01,1.45,0.25,0.31,0.83,–,1.12,-0.16,-0.47,-3.42
O=C(O)c1cc(O)c2c(c1)[C@@H]([C@H]1c3cc(C(=O)O)cc(O)c3C(=O)c3c(O[C@@H]4O[C@H](CO)[C@@H](O)[C@H](O)[C@H]4O)cccc31)c1cccc(O[C@@H]3O[C@H](CO)[C@@H](O)[C@H](O)[C@H]3O)c1C2=O [Sennoside B],4.96,6.66,2.08,4.72,3.52,–,4.78,–,8.22,27.3
